Common to all, as to parameters: scale not given: direction of the effect not stated beside the values
The target in assay [1] is Protein translocase subunit SecA (Escherichia coli (strain K12)) (UniProt P10408). The experiment in a line: Assay to Identify E. coli SecA ATPase Inhibitors. It is filed as functional. As to conditions: 30 µM.
Assay [2] has as its target T1, Ubiquitin-activating enzyme e1, putative (Leishmania donovani (strain BPK282A1)) (UniProt E9BSI1).
T1 sequence (whole entry): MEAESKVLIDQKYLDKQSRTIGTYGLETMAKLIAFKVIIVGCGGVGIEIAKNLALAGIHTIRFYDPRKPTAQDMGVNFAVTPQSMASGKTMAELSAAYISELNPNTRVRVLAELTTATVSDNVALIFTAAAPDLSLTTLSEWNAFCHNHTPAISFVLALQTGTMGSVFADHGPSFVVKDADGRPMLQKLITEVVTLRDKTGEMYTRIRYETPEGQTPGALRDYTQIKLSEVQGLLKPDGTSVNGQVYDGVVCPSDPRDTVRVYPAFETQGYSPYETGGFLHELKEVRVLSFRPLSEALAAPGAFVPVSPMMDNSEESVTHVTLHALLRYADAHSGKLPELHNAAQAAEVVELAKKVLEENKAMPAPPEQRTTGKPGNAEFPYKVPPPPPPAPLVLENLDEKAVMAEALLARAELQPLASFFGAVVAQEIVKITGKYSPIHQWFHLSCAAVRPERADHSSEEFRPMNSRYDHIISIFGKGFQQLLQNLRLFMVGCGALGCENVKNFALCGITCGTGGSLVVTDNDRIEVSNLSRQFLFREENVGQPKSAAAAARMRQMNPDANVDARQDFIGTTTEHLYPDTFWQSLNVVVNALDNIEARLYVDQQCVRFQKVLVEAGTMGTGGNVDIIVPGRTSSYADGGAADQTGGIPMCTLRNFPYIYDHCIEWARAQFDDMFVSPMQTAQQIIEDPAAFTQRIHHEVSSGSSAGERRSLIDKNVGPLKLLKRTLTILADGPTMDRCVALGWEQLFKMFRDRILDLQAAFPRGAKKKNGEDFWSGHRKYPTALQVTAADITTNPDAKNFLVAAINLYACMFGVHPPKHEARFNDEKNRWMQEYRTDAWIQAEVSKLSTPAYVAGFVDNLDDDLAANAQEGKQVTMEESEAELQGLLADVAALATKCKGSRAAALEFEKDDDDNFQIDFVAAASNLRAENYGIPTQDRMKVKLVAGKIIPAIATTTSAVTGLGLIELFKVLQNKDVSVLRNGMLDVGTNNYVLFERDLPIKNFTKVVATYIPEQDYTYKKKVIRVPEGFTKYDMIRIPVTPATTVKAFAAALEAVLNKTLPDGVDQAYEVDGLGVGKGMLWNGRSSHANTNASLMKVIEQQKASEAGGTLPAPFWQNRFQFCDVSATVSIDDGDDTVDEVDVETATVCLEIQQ
In words: Leishmania donovani Ubiquitin Activating Enzyme (LdE1). Format: functional. As to conditions: 30 µM.

The target in assay [3] is AMP-activated protein kinase, AMPK (Homo sapiens) (UniProt P54646+O43741+P54619+Q9UGJ0+Q9Y478+Q13131+Q9UGI9). In words: AMP-dependent Kinase enzyme assay. An in vitro enzyme assay that detects ADP turnover that is directly proportional to AMPK activity. This uses naive AMPK that is activated during the assay with MK-8722. Format: functional. As to conditions: 30 µM.
For assay [4], the target named is Sialic acid-binding Ig-like lectin 9 (Homo sapiens) (UniProt Q9Y336). The experiment in a line: Hs-Siglec9 ALPHAscreen SOP 20170721. As to conditions: 10 µM.
The test system of a further assay is Trypanosoma cruzi. The experiment in a line: Trypanosoma cruzi phosphomannomutase and mannose-1-phosphate guanylyltransferase assay. Format: functional. The following applies: 10 µM.
For assay [5], the target named is T2, Arginase-2, mitochondrial (Homo sapiens) (UniProt P78540).
T2 sequence (whole entry): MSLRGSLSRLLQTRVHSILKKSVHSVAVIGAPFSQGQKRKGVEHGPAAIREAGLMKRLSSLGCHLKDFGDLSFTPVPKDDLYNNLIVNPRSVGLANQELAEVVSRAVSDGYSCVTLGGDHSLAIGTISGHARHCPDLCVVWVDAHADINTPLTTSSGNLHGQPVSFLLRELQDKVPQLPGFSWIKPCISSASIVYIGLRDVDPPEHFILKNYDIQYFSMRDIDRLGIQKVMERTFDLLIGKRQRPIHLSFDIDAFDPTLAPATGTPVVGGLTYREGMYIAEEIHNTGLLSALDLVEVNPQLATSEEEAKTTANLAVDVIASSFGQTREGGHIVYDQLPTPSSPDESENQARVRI
In words: in vitro enzyme assay to detect the production of urea directly proportional to the activity of Arginase II. Further: in the data most compounds retested in dose-response had high values. It is filed as functional. The following applies: 33.3 µM.

Assay [6] addresses T3, Proteasome subunit beta (Trypanosoma cruzi) (UniProt O96673).
T3 sequence (whole entry): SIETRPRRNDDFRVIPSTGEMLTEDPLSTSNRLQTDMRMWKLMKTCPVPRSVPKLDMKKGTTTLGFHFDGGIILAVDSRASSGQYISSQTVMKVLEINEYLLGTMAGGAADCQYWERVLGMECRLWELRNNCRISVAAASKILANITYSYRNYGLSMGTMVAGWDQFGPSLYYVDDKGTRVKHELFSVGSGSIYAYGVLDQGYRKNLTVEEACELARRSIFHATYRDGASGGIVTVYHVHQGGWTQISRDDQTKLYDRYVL
In words: Trypanosoma cruzi proteasome chymotrypsin-like activity (TcProtChymo) assay. Further: in the data most compounds retested in dose-response had high values. It is filed as functional. The following applies: 9.37 µM.

The species named for a further assay is Homo sapiens. The experiment in a line: To identify inhibition of the IFN signalling (Jak-Stat) pathway via expression of an eGFP reporter gene under the control of an IFN-stimulated response element (ISRE) containing MxA promoter. Format: functional. As to conditions: 30 µM.
For assay [7], the target named is T4, Tyrosyl-tRNA synthetase, putative (Trypanosoma cruzi (strain CL Brener)) (UniProt Q4DSP6).
T4 sequence (whole entry): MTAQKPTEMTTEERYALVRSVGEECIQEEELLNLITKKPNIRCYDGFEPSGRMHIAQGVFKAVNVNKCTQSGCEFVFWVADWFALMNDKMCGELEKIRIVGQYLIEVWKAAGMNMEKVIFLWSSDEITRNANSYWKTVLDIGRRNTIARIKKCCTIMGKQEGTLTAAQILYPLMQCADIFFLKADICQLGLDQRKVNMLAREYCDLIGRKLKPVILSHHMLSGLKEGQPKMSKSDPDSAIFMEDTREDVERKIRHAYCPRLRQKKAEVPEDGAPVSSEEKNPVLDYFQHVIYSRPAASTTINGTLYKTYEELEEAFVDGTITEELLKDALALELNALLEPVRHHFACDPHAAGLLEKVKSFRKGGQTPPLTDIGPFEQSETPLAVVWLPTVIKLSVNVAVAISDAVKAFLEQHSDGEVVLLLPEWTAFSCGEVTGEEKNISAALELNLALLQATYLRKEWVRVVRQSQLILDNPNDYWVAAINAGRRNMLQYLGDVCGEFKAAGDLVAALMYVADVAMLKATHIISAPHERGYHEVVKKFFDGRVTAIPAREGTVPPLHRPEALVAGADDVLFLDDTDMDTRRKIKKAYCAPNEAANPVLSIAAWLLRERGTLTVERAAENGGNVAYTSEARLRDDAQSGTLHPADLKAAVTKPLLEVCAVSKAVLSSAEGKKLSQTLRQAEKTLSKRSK
The experiment in a line: Trypanosoma cruzi tyrosyl tRNA synthetase (TcYRS) _High Tyrosine SOP. Further: in the data most compounds retested in dose-response had high values. It is filed as functional. As to conditions: 30 µM.

The target in assay [8] is T4, Tyrosyl-tRNA synthetase, putative (Trypanosoma cruzi (strain CL Brener)). The experiment in a line: Trypanosoma cruzi tyrosyl tRNA synthetase (TcYRS) SOP. It is filed as functional. As to conditions: 30 µM.
Assay [9] concerns the target Chromo domain-containing protein 1 (Saccharomyces cerevisiae (strain ATCC 204508 / S288c) (Baker's yeast)) (UniProt P32657). In words: ScCHD-1 Enzyme Inhibition Assay. Further: in the data most compounds retested in dose-response had high values. Format: functional. The following applies: 30 µM.

Each structure is given as a SMILES string. For some of these results: Potency and affinity values are given separately.

Sequence of Sialic acid-binding Ig-like lectin 9 (Homo sapiens) (Q9Y336 whole entry): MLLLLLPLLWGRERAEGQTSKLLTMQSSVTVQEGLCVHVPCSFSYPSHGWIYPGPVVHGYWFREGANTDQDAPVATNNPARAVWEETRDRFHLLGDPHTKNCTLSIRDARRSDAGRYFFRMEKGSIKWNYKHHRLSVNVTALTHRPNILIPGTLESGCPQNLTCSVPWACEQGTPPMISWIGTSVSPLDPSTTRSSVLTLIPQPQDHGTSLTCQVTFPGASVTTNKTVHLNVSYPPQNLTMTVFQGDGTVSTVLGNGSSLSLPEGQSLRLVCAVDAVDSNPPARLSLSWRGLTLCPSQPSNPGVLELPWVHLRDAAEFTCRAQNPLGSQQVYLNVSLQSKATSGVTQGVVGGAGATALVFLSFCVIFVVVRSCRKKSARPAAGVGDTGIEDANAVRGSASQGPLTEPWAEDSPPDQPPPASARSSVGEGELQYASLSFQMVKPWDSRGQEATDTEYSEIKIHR
Sequence of Protein translocase subunit SecA (Escherichia coli (strain K12)) (P10408 whole entry): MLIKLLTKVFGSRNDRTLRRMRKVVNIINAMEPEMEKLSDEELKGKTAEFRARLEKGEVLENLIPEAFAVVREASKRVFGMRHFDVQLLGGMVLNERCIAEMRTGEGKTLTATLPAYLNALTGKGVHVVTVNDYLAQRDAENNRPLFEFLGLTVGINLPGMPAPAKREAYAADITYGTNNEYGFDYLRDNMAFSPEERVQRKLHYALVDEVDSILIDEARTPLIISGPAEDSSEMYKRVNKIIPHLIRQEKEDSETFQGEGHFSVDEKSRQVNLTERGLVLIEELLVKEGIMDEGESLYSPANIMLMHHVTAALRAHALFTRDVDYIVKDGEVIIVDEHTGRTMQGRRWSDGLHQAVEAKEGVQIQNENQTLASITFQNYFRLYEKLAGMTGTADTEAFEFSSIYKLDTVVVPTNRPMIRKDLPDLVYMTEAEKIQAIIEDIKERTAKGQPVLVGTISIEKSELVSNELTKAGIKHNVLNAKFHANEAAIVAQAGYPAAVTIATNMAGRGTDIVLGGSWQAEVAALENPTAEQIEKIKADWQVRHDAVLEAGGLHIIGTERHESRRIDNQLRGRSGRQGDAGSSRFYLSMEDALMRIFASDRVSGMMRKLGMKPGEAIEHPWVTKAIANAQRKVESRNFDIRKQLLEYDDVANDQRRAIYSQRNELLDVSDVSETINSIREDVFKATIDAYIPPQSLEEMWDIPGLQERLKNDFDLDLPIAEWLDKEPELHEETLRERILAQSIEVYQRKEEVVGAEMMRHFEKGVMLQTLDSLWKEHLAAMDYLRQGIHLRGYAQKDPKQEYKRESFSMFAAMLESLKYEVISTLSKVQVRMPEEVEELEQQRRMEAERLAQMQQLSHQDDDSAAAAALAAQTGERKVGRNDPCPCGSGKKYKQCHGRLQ
Sequence of Chromo domain-containing protein 1 (Saccharomyces cerevisiae (strain ATCC 204508 / S288c) (Baker's yeast)) (P32657 whole entry, the tested form may be a part): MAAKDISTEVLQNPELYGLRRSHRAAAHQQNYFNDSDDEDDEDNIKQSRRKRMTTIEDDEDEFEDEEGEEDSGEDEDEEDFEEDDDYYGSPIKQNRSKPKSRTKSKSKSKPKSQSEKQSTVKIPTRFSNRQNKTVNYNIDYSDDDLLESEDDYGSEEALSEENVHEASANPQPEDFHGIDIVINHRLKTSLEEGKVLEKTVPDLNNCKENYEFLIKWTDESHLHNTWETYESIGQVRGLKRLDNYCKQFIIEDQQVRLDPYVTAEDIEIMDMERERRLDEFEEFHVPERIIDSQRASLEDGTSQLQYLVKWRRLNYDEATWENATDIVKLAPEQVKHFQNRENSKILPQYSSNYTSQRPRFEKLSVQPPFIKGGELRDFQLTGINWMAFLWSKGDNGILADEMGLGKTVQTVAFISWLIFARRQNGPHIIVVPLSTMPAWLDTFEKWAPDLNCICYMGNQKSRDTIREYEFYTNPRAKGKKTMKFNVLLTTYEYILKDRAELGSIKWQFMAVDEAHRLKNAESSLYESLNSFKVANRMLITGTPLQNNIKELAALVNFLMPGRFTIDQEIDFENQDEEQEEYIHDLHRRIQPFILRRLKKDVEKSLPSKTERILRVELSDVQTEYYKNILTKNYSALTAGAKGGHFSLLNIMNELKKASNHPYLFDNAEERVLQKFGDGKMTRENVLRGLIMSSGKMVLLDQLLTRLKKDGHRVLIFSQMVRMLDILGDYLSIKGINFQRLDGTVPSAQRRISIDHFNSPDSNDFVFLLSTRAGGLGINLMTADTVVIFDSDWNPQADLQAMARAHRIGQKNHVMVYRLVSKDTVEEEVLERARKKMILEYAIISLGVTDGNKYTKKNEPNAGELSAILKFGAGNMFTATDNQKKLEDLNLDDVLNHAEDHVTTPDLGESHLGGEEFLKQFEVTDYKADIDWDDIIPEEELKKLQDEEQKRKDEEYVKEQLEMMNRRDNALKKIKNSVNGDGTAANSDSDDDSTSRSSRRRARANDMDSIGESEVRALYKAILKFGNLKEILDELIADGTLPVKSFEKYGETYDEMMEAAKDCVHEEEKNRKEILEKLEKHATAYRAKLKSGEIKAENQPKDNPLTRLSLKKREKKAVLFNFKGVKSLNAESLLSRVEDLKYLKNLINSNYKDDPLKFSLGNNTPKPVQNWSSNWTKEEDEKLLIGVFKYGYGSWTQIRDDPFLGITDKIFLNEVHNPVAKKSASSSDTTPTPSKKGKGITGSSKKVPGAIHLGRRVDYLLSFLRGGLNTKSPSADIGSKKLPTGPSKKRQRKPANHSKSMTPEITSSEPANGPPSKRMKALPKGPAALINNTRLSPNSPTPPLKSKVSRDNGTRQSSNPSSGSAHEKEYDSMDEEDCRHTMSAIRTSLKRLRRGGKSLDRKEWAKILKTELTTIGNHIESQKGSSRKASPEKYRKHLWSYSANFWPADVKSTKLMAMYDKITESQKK

On to `Cc1ncsc1-c1nnc(C2CCN(Cc3ccc(F)cc3)CC2)o1`, for which the Percent Effect in [1] was -0.551%; in [2], -4.05%; in [3], 20%; in assay [4] it was -0.16%; in the assay with Trypanosoma cruzi it was 1.19%; in assay [5], -0.696%. Further, the Percent Effect was 1.25% in assay [6]; -6.87% in the assay listed under Homo sapiens; 0% in assay [7]; -6.49% in [8]; -19.5% in assay [9].
On to `Cc1ncsc1C(=O)NCCn1nc2ccccn2c1=O`, for which the Percent Effect in assay [1] is -2.94%; in assay [2], 13.5%; in [3], 0.246%; in assay [4], -6.32%; in the assay on Trypanosoma cruzi, -3.44%; in [5], 2.03%. The Percent Effect is 2.51% in [6]; 13.6% in the assay listed under Homo sapiens; 8.91% in [7]; 15.8% in [8]; -7.12% in assay [9].
As to `CCSCCC(=O)Nc1ncn(Cc2cccnc2)n1`, the Percent Effect in assay [1] is -2.86%; in [2], 5.33%; in assay [3] it was -3.63%; in [4], 8.4%; in the assay with Trypanosoma cruzi, -5.16%; in assay [5], 3.65%. The Percent Effect is 17.8% in assay [6]; 9.04% in the assay filed under Homo sapiens; 4.92% in assay [7]; 13.6% in [8]; -5.58% in assay [9].
On to `COc1ccc(C(O)CNC(=O)Nc2cc(C)nn2C)cc1` (stereo unspecified), for which the Percent Effect in [1] is -8.64%; in [2], 5.26%; in assay [3], 3.77%; in assay [4], -0.779%; in the assay with Trypanosoma cruzi, -9.59%; in [5] it was -1.53%. Besides, the Percent Effect in [6] was 15.4%; in the assay listed under Homo sapiens, 20.4%; in [7] it was -3.43%; in assay [8] it was -2.44%; in assay [9], -6.99%.
As for `Cc1noc(CCCC(=O)NC(C)c2cn(-c3ccccc3)nn2)n1` (stereo unspecified), the Percent Effect is -1.64% in assay [1]; 0% in assay [2]; 3.68% in assay [3]; 6.5% in [4]; 6.58% in the assay with Trypanosoma cruzi; 1.15% in assay [5]. The Percent Effect in assay [6] is 6.35%; in the assay listed under Homo sapiens, -19.3%; in assay [7] it was 2.45%; in assay [8], 4.88%; in [9], -6.39%.
In the case of `CC(=O)N1CCC2(CC1)COCCN2Cc1ccc(F)cc1`, the Percent Effect in assay [1] is -4.99%; in [2] it was 8.11%; in assay [3], 4.11%; in assay [4], -8.39%; in the assay with Trypanosoma cruzi it was -4.2%; in assay [5], -0.955%. For the same molecule, the Percent Effect is 18.1% in assay [6]; -2.37% in the assay filed under Homo sapiens; -1.08% in [7]; 7.69% in assay [8]; -1.77% in assay [9].
For the molecule `Cc1nn(C)c(C)c1C(=O)N1CCOCC1CC(=O)c1ccco1` (stereo unspecified), the Percent Effect in assay [1] was -2.08%; in assay [2], 0%; in [3], 5.49%; in [4], 5.37%; in the assay with Trypanosoma cruzi, 4.19%; in assay [5] it was -8.28%. For the same molecule, the Percent Effect in assay [6] was -0.0959%; in the assay listed under Homo sapiens, -9.68%; in assay [7], 0%; in [8] it was 7.79%; in [9] it was -0.43%.
For `Cc1ccc2c(c1)C1(CCNCC1)CN2C(=O)CN(C)C`, the Percent Effect in assay [1] is -3.67%; in assay [2], 10.8%; in assay [3] it was 5.31%; in [4], -2.86%; in the assay with Trypanosoma cruzi, -7.14%; in [5], 1.59%. Besides, the Percent Effect was 15.7% in assay [6]; 14.1% in the assay filed under Homo sapiens; 5.41% in assay [7]; 12.8% in assay [8]; -2.47% in assay [9].
Consider `Cc1nc(CN2CC3(CCN(c4ncc(F)cn4)C3)CC2=O)cs1` (stereo unspecified), for which the Percent Effect in assay [1] was -1.99%; in assay [2], 0%; in assay [3] it was 8.52%; in assay [4], 6.6%; in the assay with Trypanosoma cruzi, -0.69%; in [5] it was 1.94%. For the same molecule, the Percent Effect was 0.348% in [6]; 7.34% in the assay listed under Homo sapiens; 3.17% in assay [7]; 8.97% in assay [8]; -4.69% in assay [9].
`NC(=O)C1CCN(Cn2nc(-c3ccccc3)oc2=O)CC1`: the Percent Effect in assay [1] was -1.26%; in [2], 15.6%; in [3], 6.06%; in assay [4], 6.43%; with Trypanosoma cruzi, 1.08%; in assay [5], -56.5%. Further, the Percent Effect was 20.3% in [6]; 2.82% in the assay filed under Homo sapiens; 4.3% in assay [7]; 16.1% in assay [8]; -5.92% in assay [9].
On to `CCOC[C@@H]1CCC[C@@]12CN(Cc1nccs1)CCO2`, for which the Percent Effect in [1] is 0.173%; in assay [2], 16%; in assay [3] it was -1.62%; in assay [4], -5.32%; in the assay on Trypanosoma cruzi, 0.787%; in assay [5], 3.5%. Also, the Percent Effect was 17.4% in assay [6]; 10.8% in the assay listed under Homo sapiens; 7.45% in assay [7]; 19.2% in [8]; -7.27% in assay [9].

The values above are taken from ChEMBL document CHEMBL3988442, “University of Dundee, Small-Polar-MMV Screening Library” (2021).
